PNC inhibitor = inhibitors of perinucleolar compartment assembly | 140,000 tested, 3.1% active | activity change (PNC), negative = inhibition, % at 10 µM | PC3M PTB-GFP, PNC prevalence imaging, 16 h; stronger effect = lower value;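 active = readout at or below -70, meaning at least 70% loss of cells showing the perinucleolar compartment, a nuclear body marking cancer cells; inconclusive = readout between -30 and a set limit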
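Compounds are pinned in duplicate onto adhered PC3M cells stably expressing GFP-tagged PTB and incubated 16 h at 37 C. Cells are then fixed, nuclei stained with Hoechst, and PNC-positive cells counted.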
IMPase cell inh = cell-permeable inhibitors of inositol monophosphatase (IMPase); CHO-M1 cells, IP1 accumulation, HTRF TR-FRET ratio; inhibition (IP1 accumulation), % at 46.1 µM; 120,000 tested, under 10 active; active = well fitted curve in the direction sought with a large enough effect in the signal ratio, not every such curve was filed as active; inconclusive = small, poorly fitted or top-dose-only effect, or a change in a side signal; inactive = no such curve, though single readings can be large or run the other way; the % refers to the signal ratio;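 also: cells stimulated with carbachol in lithium chloride buffer; higher means more IMPase inhibition seen as more IP1 and lower FRET ratio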
Target sequence (P97697 whole entry, looked up): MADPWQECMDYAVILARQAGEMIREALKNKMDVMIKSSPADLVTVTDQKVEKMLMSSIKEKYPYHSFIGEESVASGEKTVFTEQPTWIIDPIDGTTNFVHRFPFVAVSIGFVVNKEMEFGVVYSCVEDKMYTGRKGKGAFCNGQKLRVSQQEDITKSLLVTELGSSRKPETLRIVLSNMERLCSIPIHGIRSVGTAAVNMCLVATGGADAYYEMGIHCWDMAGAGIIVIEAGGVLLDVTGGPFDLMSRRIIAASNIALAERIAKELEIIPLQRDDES
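Carbachol-driven Gq signalling in CHO-M1 cells (2000/well) generates IP1. Compounds that block IMPase raise IP1 and so reduce the FRET signal from Eu-anti-IP1 and d2-IP1 after a 10 min room-temperature lysis.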
IMPase Li inh = cell-permeable IMPase inhibitors with lithium potentiation. CHO-M1 cells, IP1 TR-FRET (IP-One), carbachol + lithium. Potency, µM (top dose mostly 59.4 µM), usual class: inhibitors. 210,000 tested, 0.35% active. AID 1457; active = well fitted inhibition curve with a large enough effect; inconclusive = small, poorly fitted or top-dose-only effect; inactive = no such curve, though single readings can be large or run the other way;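 also: IP1 builds up when IMPase is blocked and the TR-FRET signal falls; nearly all actives have a fitted effect of over 50% in size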
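CHO cells stably expressing M1 receptor (2000/well, cultured 16–30 h) treated 30 min at 37C with compound plus low lithium. Cytosolic IP1 by TR-FRET (665/620 ratio and 620 channel) after 10 min lysis; AC50 by Hill fit.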
ALDH1A1 inh = inhibitors of human aldehyde dehydrogenase 1A1; AID 1030; Potency, µM (top dose mostly 75.3 µM), usual class: inhibitors; 220,000 tested, 7.3% active; Purified ALDH1A1, NADH fluorescence, propionaldehyde substrate; P00352
HPGD inh = HPGD (human) dehydrogenase inhibition | AID 894 | purified HPGD, NADH fluorescence kinetic, PGE2 substrate | Potency, µM, hits mostly inhibitors | 150,000 tested, 4.3% active | P15428
Target sequence (P15428 whole entry, looked up): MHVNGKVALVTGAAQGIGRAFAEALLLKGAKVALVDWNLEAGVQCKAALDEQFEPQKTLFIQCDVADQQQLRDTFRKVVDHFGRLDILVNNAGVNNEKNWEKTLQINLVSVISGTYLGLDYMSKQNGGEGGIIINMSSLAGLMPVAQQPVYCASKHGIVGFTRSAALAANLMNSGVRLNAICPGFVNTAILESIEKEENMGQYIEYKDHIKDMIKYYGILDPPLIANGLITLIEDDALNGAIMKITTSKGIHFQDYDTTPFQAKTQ
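NADH formation kinetics: reaction with 30 uM PGE2 and 1 mM NAD+ (final), 20 nM enzyme, Tris-HCl pH 8 with Tween 20, after 15 min compound preincubation at room temperature. Fluorescence change, last versus first of five reads.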
A number is an active result; n = inactive; u = inconclusive; x = no result shown; [ ] = another dose, or the depositor's remark. Sampled rows, rich in hits. Any-hit rate of the full collection: about 11%. Unless noted, calls follow the shape of the dose curve; as a rule, active = well fitted inhibition curve with a large enough effect (not every such curve was filed as active); inconclusive = small, poorly fitted or top-dose-only effect, or another doubt; inactive = no such curve, though single readings can be large or run the other way.

SMILES	PNC inhibitor	IMPase cell inh	IMPase Li inh	ALDH1A1 inh	HPGD inh
CCC1(C(=O)O)NC(c2cc(OC)ccc2O)C2C(=O)N(Cc3ccccc3)C(=O)C21 (stereo not given)	n	n	n	n	n
COc1ccc(CCN2CC(C#N)=C3c4cc(OC)c(OC)cc4CCN3C2)cc1OC	n	n	n	u	7.1µM
O=C(Nc1ccccc1)N1CCC2(CC1)CCN(S(=O)(=O)c1ccccc1)CC2	x	x	n	n	n
O=C(Nc1ccccc1)c1cnc2ccccc2n1	-114	x	n	n	n
Cc1cccc(/C(N)=N/OC(=O)COc2ccc(Cl)cc2)c1	x	x	n	n	x
CCCNC(=O)Nc1ccc(C(F)(F)F)cc1	x	x	n	n	x
N#Cc1cnn(-c2nc(SCc3ccccc3)nc3sc4c(c23)CCCC4)c1N	n	n	n	8.91µM	n
COc1cc(NC(=O)c2nnn(Cc3ccc(SC)cc3)c2N)cc(OC)c1	u	n	n	7.9µM	n
Cn1c(-c2ccccc2)n[nH]c1=S	x	x	x	n	x
COc1ccc(NC(=O)c2cccnc2NCCc2ccccc2)cc1	n	x	n	n	n
O=C(CSc1oc(-c2ccc(F)cc2)nc1S(=O)(=O)c1ccccc1)NCC1CCCO1 (stereo not given)	-119	n	n	n	n
O=C(Cc1ccccc1)NN1C(=O)c2ccccc2C1=O	x	x	n	n	x
COc1ccc(CNC(=O)c2ccc(Br)o2)cc1	n	x	n	25µM	25µM
Cc1cc(C)c2c(c1)cc(C)c1nnc(SCC(=O)Nc3ccc(S(=O)(=O)N4CCCCC4)cc3)n12	n	x	n	20µM	n
C[Si](C)(C)C#Cc1ccccc1NC(=S)Nc1ccccc1	x	x	n	13µM	u
CCCCNC(=O)c1onc(CSc2ccccc2F)c1C(=O)O	n	n	n	n	n
COc1ccccc1NCC(=O)Nc1cc(S(=O)(=O)N2CCOCC2)ccc1N1CCOCC1	x	x	n	n	x
Clc1ccc2nc(Nc3ccccc3Cl)nc(-c3ccccc3)c2c1	x	n	x	x	x
CCOC(=O)c1c(NC(=O)CCCOc2ccc(C(C)(C)C)cc2)sc2c1CCCC2	x	n	x	x	x
CC(C)C(c1nnnn1Cc1ccc2c(c1)OCO2)N1CCN(C)CC1 (stereo not given)	-100	n	n	n	n
CC(CN(C)C)NC(=O)c1ccc(-n2c(=O)c(=O)[nH]c3ccccc32)cc1 (stereo not given)	x	x	x	n	n
COc1cccc(C2(O)CCN(C(=O)C3CC3)CC2)c1	n	n	n	22µM	n
O=C(NCC1CCCO1)c1csc2c1CCCC2 (stereo not given)	n	n	n	n	20µM
COc1ccc2c(c1)[N+](=O)C(/C(C)=N/NC(N)=S)=C(C)[N+]2=O	x	x	n	3.2µM	n
Brc1ccc(-c2nc3ccccc3s2)s1	n	u	11µM	u	u
SMILES	PNC inhibitor	IMPase cell inh	IMPase Li inh	ALDH1A1 inh	HPGD inh
Cc1cc(C)nc(/N=C(/NC(=O)Nc2ccc(Cl)c(Cl)c2)Nc2cccc(Cl)c2)n1	-113	n	n	n	n
O=c1n(Cc2cc3c(cc2Cl)OCO3)c(=O)n2n1CC[C@H]1/C(=N\OC[C@@H](O)COCc3ccco3)[C@H]3O[C@@H]3[C@@H](O)[C@@H]12	x	x	x	n[13.5 µM]	x
O=C(C1=C[C@@H](C2CC2)C[C@@H](OCCCCO)O1)N1CCN(Cc2ccccc2)CC1	x	x	n	u	x
COc1ccc(-c2[nH]ncc2CN(C)C(C)c2cccs2)c(F)c1 (stereo not given)	x	x	n	u	x
CCc1cccc(CC)c1NC(=O)COC(=O)CC1c2ccccc2CCN1S(=O)(=O)c1ccccc1 (stereo not given)	n	n	n	n	n
O=C(/C=C/c1ccco1)NCC1(c2ccccc2)CCCC1	-109.2	x	n	u	n
Cc1cccc2cc(CN(CC3CCCO3)C(c3nnnn3Cc3ccco3)C(C)C)c(=O)[nH]c12 (stereo not given)	n	n	n	6.31µM	n
COc1ccc(CONc2ncnc3nonc23)cc1[N+](=O)[O-]	x	x	n	14µM	x
Cn1c(N)c(C(=O)COC(=O)CCCc2c[nH]c3ccccc23)c(=O)n(C)c1=O	-80.3	n	n	n	n
Cc1c(Cl)c(C(=O)NC2C3CC4CC(C3)CC2C4)nn1C (stereo not given)	u	x	n	u	20µM
Cc1ccc(S(=O)(=O)N(CC(=O)NCCSCc2ccco2)c2ccc(F)cc2)cc1	x	x	x	28µM	x
O=C(Nc1ccc(S(=O)(=O)N2CCCCCC2)cc1)c1ccc(Br)o1	n	n	n	n	u
COc1ccc(Cl)cc1NC(=O)C1CCN(S(=O)(=O)c2ccc(F)cc2)CC1	x	n	x	x	x
Nc1cc(N)nc(SCC(=O)c2ccccc2)n1	n	n	n	u	n
CCOc1cc(C2NC(=O)NC(O)(C(F)(F)F)C2C(=O)c2ccccc2)ccc1OC (stereo not given)	n	n	n	u	n
Cc1nn(C)cc1CNC(=O)/C=C/c1cnn(C)c1	-109.0	x	n	n	n
COc1c(O)c(O)cc2c1oc1c3ccccc3oc(=O)c21	x	x	n	u	13µM
O=C1N(Cc2ccc(F)cc2Cl)c2ccccc2C12OCCCO2	u	n	n	n	n
O=C1CC(c2ccccc2O)Oc2ccc(O)cc21 (stereo not given)	x	n	n	n	n
CCCS(=O)(=O)N1CCN(C(=O)COc2ccc(-c3ccccc3)cc2)CC1	-88	n	n	u	n
O=C(NC1CCCCC1)c1nn2c(C(F)(F)F)cc(-c3ccco3)nc2c1Br	n	n	u	22.4µM	n
C/C(=N\Nc1ccc(Cl)c(C(=O)O)c1)c1cc2ccccc2o1	x	x	n	n	x
Cn1c(=O)cc(NCc2ccccc2)[nH]c1=O	-91	n	n	n	n
CC1=C(C#N)C(c2cn(-c3ccccc3)nc2-c2cccs2)C(C#N)=C(C)N1	-95	n	n	n	n
CCc1cc(SC#N)cc(CC)c1NC(=O)CCl	n	x	n	14µM	u
SMILES	PNC inhibitor	IMPase cell inh	IMPase Li inh	ALDH1A1 inh	HPGD inh
CCOc1ccc(-n2c(=S)sc3c(=O)[nH]c(SCC(=O)C(C)(C)C)nc32)cc1	x	x	n	7.08µM	x
Cc1ccc(NS(=O)(=O)N(C)C)cc1	-100.0	n	n	n	u
CC(=O)c1cc(CC=C(C)C)c(O)c(CC=C(C)C)c1O	n	n	n	n	n
O=C(O)C12C[C@H]3C[C@@H](C1)CC(n1ncc(N4CCN(c5ccccc5)CC4)c(Cl)c1=O)(C3)C2	n	x	n	1.3µM	n
CCc1nc(SCC(=O)c2ccc(C)c(C)c2)n[nH]1	n	n	n	u	u
CCOC(=O)C(NC(=O)N(C)C)(Nc1sc(C)c(CC)c1C#N)C(F)(F)F (stereo not given)	n	x	n	u	14µM
O=C(c1cc(C(F)(F)F)cc(C(F)(F)F)c1)N1CCC[C@@]2(CCN(Cc3ccncc3)C2)C1	x	x	n	n	n
O=C(NCc1ccccc1F)C1CCCN(C(=O)NC2CCCCC2)C1 (stereo not given)	-124	n	n	n	n
COc1ccccc1-c1nnc2sc(COc3ccccc3)nn12	n	n	n	n	n
